From PubChem
Hits are enriched below; roughly 2.4% of the tested compounds scored in any of these assays.
EP2 mod: modulates human prostaglandin E2 receptor EP2 signaling; EP2-expressing cells, cAMP HTRF FRET, PGE2 co-stimulation; induction, % at 25 µM; actives 0.83% (n = 260,000);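 active = compounds whose cAMP rise, as percent of the full-agonist control response, exceeds 60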;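 also: rat C6 glioma line stably carrying human EP2 under a CMV promoter; the protocol text gives 20 µM as final concentration; 100% = response of wells given 1 µM PGE2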
S1P3 antagonist: blocks the human S1P3 receptor. Q99500. inhibition, % at 4.98 µM. actives 0.27% (n = 170,000). CHO S1P3 NFAT-BLA reporter, FRET fluorescence, antagonist mode;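 active = inhibition above the plate cutoff, the mean inhibition of test wells on that plate plus 3 SD, cut at about 28% in these data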;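 also: cells challenged with S1P at its EC80 of 0.8 µM; blue over green emission ratio from cleaved BLA substrate after 4 h stimulation; 0% = S1P-stimulated wells and 100% = unstimulated DMSO-only wells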
S1P4 ag: human S1P4 receptor agonism; S1P4-expressing cell line, agonist reporter assay; AID 1509; activation, % at 4.98 µM; actives 0.35% (n = 220,000); O95977; in the data active = activation above about 11%;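 also: 0% = DMSO vehicle and 100% = reference agonist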
Target sequence (O95977 whole entry, looked up): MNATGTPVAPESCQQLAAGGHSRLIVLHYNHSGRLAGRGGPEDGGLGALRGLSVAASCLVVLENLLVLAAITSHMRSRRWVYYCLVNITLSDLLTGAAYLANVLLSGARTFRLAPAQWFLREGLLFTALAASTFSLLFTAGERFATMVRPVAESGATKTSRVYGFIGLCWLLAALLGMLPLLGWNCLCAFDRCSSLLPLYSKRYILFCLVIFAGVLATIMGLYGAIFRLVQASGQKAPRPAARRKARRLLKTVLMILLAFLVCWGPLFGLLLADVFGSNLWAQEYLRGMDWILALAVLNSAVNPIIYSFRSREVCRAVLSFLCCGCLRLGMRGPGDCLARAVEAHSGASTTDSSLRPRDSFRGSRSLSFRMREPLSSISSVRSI
Insulin prom inh: TRM-6 insulin promoter activity inhibition; inhibition, % at 2 µM; actives 0.9% (n = 130,000); TRM-6 cells (human fetal islet line), insulin promoter-eGFP reporter, imaging; reporter expression induced with tamoxifen;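 active = inhibition above the mean plus 3 SD, with well images judged a real hit on visual review, cut at about 60% in these data, passing the limit was not always enough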
EP2 antag: inhibitors of human EP2 prostaglandin E2 receptor; C6 glioma cells expressing human EP2, cAMP TR-FRET; cells stimulated with saturating PGE2; actives 0.52% (n = 260,000); inhibition, % at 25 µM;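 active = percent inhibition above 40 after rounding to a whole number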;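 also: rat C6 glioma host cells with rolipram phosphodiesterase inhibitor present; the protocol text gives 20 µM as final concentration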
S1P4 antagonist: human S1P4 receptor antagonism | inhibition, % at 4.98 µM | actives 0.26% (n = 220,000) | S1P4-expressing cells, antagonist mode, reporter read-out | O95977; in the data active = inhibition above about 29%;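 also: 0% = wells stimulated with agonist and 100% = vehicle wells without agonist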
S1P4 antag conf: human S1P4 antagonism, confirmation. actives 71% (n = 520). inhibition, % at 4.98 µM. shares compounds with S1P4 antagonist. AID 1524. S1P4-expressing cell line, antagonist mode, reporter read-out; in the data active = inhibition above about 30%
S1P1 antagonist: blocks human S1P1, counter-screen for S1P4 antagonists; shares compounds with S1P4 antagonist; cell-based S1P1 antagonist counterscreen, inhibition; inhibition, % at 4.98 µM; actives 37% (n = 520); AID 1564; in the data active = inhibition above about 40%;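 also: receptor stimulated with S1P near its EC80; 0% = agonist stimulated wells and 100% = vehicle only wells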
An asterisk follows results filed as active; . = not tested or not shown.

SMILES	EP2 mod	S1P3 antagonist	S1P4 ag	Insulin prom inh	EP2 antag	S1P4 antagonist	S1P4 antag conf	S1P1 antagonist
COc1ccc(CCNC(=O)c2ccco2)cc1OC	-6	-20	-2	33	2	2	.	.
CCN(CC)S(=O)(=O)c1cc(NC(=O)Cn2ncc(Cl)c(Cl)c2=O)ccc1C	-39	-13	-1	.	17	60*	72*	46*
Cc1c(/C=N/Nc2nc3ccccc3[nH]2)c2ccccc2n1C	-101	19	-2	.	16	32*	108*	52*
CCOc1ccc(CN2CCN(CC(O)Cn3c4ccccc4c4ccccc43)CC2)cc1 (stereo unspecified)	-41	0	-1	-122	12	42*	71*	83*
CN1c2ccccc2Oc2nnc(Cl)cc21	24	-6	0	.	10	2	.	.
CCn1c(CNc2ccc(C)cc2)nnc1SCC(=O)Nc1ccccc1OC	6	.	.	.	8	.	.	.
COc1ccccc1-c1cc(C(=O)Nc2c(F)cc(F)cc2Br)no1	49	12	-1	.	5	41*	42*	16
Cc1cc(C)nc(S/C=C/C(=O)c2ccccc2F)n1	-61	-2	-1	.	5	43*	78*	-1
COc1ccc(C2(NC(=O)CCc3cc(Cl)no3)CCCCC2)cc1	-10	.	.	.	.	.	.	.
CN1[C@@H](C(=O)Nc2cnn(Cc3ccc(F)cc3)c2)C[C@@H](c2ccco2)NS1(=O)=O	-3	.	.	.	.	.	.	.
CC(=O)c1ccc(NC(=O)c2ccccc2Sc2ncnc3sc(C)c(C)c23)cc1	10	-2	0	-13	10	11	.	.
Cc1cccc2cc3c(nc12)SC(=NCC1CCCO1)N(Cc1ccco1)C3 (stereo unspecified)	49	6	2	.	12	56*	22	47*
COc1ccc(CNC(=O)c2nc3c(nnn3Cc3ccc(F)cc3)c(=O)[nH]2)cc1	6	.	.	.	.	.	.	.
CCc1ccccc1NC(=O)CN(C)C(=O)Cn1ncc(Cl)c(Cl)c1=O	8	1	2	-223	9	38*	107*	57*
O=C(NCc1cccnc1)/C(=C/c1ccc(-c2ccc(Cl)cc2)o1)S(=O)(=O)c1ccccc1	15	.	-1	-22	8	49*	101*	43*
O=C(Oc1cccc(/C=N/Nc2nc(Nc3ccccc3)nc(N3CCOCC3)n2)c1)c1ccco1	-19	-6	-1	-12	20	38*	70*	48*
CCOC(=O)c1ccc(NC(=O)Cn2ncc(Cl)c(Cl)c2=O)cc1	-45	-5	-2	-170	16	37*	123*	78*
CS(=O)(=O)c1ncc(Cl)c(C(=O)Nc2ccc(N3CCOCC3)cc2)n1	-2	8	-3	.	.	31*	98*	81*
Cc1cccc(N=C2NC(=O)/C(=C/c3cccn3C)S2)c1C	-31	23	1	.	7	36*	16	14
CC(=O)Oc1ccc(C(=O)N2CCN(C(=O)c3ccco3)CC2)cc1	-14	.	.	.	3	.	.	.
CCN(CC)c1ccc(/C=c2\sc3nc4ccccc4n3c2=O)c(O)c1	-54	15	6	39	4	37*	22	-25
Cc1ccccc1-c1nnc(SCC(=O)N2c3ccccc3CCc3ccccc32)o1	16	.	.	.	8	.	.	.
Cc1nc2ccc(NC(=O)c3nn(CC(C)C)c(=O)c4ccccc34)cc2s1	45	-13	-2	35	1	40*	45*	23
COc1cc2c3nnc(-c4ccc(F)cc4)c-3cn(Cc3ccccc3)c2cc1OC	-2	.	-2	.	20	41*	85*	120*
COc1ccccc1C(=O)OCc1nc(N)nc(Nc2ccccc2C)n1	-10	-1	1	.	6	107*	-11	1
SMILES	EP2 mod	S1P3 antagonist	S1P4 ag	Insulin prom inh	EP2 antag	S1P4 antagonist	S1P4 antag conf	S1P1 antagonist
CCOC(=O)COc1ccc2ccccc2c1/C=C/[N+](=O)[O-]	-33	9	-1	21	37	49*	120*	155*
O=C(CSCCO)Nc1cccc(C(F)(F)F)c1	19	1	1	50	8	36*	4	3
COc1cc(C)c(Cl)cc1S(=O)(=O)N1CCC(C)CC1	-67	.	.	.	11	.	.	.
COc1ccc(NC(=O)Cn2ncc(Cl)c(Cl)c2=O)cc1S(=O)(=O)N1CCOCC1	0	-8	3	-14	8	33*	27	12
COc1ccc(C(=O)C(CN2CCOCC2)c2ccccc2)cc1F (stereo unspecified)	6	2	-5	71*	-5	33*	46*	7
Cc1ccc(C(=O)OCn2ncc(Cl)c(Cl)c2=O)cc1	-33	.	-4	-194	15	111*	115*	63*
CN(C)/C=C/C(=O)c1cnc(-c2ccccc2)s1	-21	2	1	36	6	38*	-5	1
CC1=CC(=O)C(C(C)C)=C/C1=N/OS(=O)(=O)c1ccccc1	-20	6	0	.	13	38*	79*	-19
CN(CCC#N)C(=O)COC(=O)c1ccccc1C(=O)c1ccc(Cl)c([N+](=O)[O-])c1	23	-6	-2	-114	6	55*	112*	53*
NCCN1C(=O)c2ccccc2[C@@]1(O)c1ccc(Cl)cc1	0	.	.	.	13	.	.	.
CC1CCN(C(=O)CN2CCC3(CC2)NC(=O)c2ccccc2O3)CC1	-34	.	.	.	8	.	.	.
Cc1sc2nc(C3CC3)n(C3CCN(C(=O)c4c(F)cccc4F)CC3)c(=O)c2c1C	-17	.	.	.	.	.	.	.
CN(C)CCN(Cc1cc2cc3c(cc2[nH]c1=O)OCO3)C(=S)Nc1ccc(F)cc1	-55	.	.	.	9	.	.	.
CC(C)(C)OC(=O)N1CCC[C@@H](C(=O)c2cccs2)C1	-40	.	.	.	.	.	.	.
CC(=O)NC1(c2ccc(F)cc2)CCN(Cc2[nH]c3ccc(C)cc3c2C)CC1	-107	.	.	.	13	.	.	.
O=S1(=O)C=C(Sc2nc3ccccc3s2)c2ccccc21	-39	6	1	.	37	55*	113*	59*
O=C(Cn1ncc(Cl)c(Cl)c1=O)N1CCN(S(=O)(=O)c2ccc3ccccc3c2)CC1	0	0	-5	.	20	41*	116*	69*
O=S(=O)(NCc1cccnc1)c1cccn1-c1ncc(C(F)(F)F)cc1Cl	-55	-12	-1	.	4	-4	.	.
Nc1cccc2c1C(=O)N(C(=O)c1ccc(Cl)c(S(=O)(=O)N3CCCCCC3)c1)C2=O	16	.	3	-13	13	32*	33*	0
N#CCSc1ncnc2sc3c(c12)CCC3	28	-4	2	.	10	-15	.	.
